Laboratory results: PubChem BioAssay (NCATS)
A number with no mark means an inactive call. Records with an inconclusive call do not appear. Where a call stands in place of a potency, no number is given. Calls of active or inactive are those of the source. The call rests on the fitted dose curve; in most records, active means well fitted curve in the direction sought with a large enough effect; inconclusive means small, poorly fitted or top-dose-only effect, or another doubt; inactive means no such curve, though single readings can be large; an effect the other way counts as inactive or inconclusive.

Experiments:
[1] = target: Nuclear receptor subfamily 1 group I member 3 (Homo sapiens) (UniProt Q14994); experiment: Primary qHTS for antagonist of constitutive androstane receptor (CAR) against the NCATS DSHEA and TCM libraries (AID 1794836);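 further: HepG2 cells stably expressing hCAR with CYP2B6 luciferase reporter stimulated by CITCO; series mostly up to about 40 µM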
Nuclear receptor subfamily 1 group I member 3 (Homo sapiens), sequence (Q14994 whole entry, looked up): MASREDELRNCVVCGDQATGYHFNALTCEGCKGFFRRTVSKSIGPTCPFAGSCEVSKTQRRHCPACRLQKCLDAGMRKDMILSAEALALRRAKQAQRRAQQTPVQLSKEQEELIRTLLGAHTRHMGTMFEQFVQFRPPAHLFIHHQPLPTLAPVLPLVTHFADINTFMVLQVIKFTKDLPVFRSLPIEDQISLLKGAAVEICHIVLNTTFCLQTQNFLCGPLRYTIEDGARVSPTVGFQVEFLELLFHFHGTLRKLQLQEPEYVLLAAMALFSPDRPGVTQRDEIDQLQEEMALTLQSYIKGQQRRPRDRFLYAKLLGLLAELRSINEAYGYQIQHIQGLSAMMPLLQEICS
In short: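 Antagonist mode: CAR reporter luminescence (ONE-Glo) in HepG2-CYP2B6-hCAR cells stimulated with 48 uM CITCO (final) over 24 h at 37 C, compounds titrated; viability read first by CellTiter-Fluor fluorescence.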

[2] = NCATS anti-infectives library activity on HEK293 viability as a counter-qHTS vs the C. elegans viability qHTS (AID 1745854);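 further: HEK293 cells exposed to compounds for 24 hr before the viability read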
In short: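 Compound titrations (final up to 41.7 uM) were incubated with HEK293 cells for 24 hr at 37C under 5% CO2. Viable cells were quantified with CellTiter-Glo after 10 min at ambient temperature.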

[3] = Viability counterscreen for agonist of constitutive androstane receptor (CAR) against the NCATS DSHEA and TCM libraries (AID 1794838)
In short: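 HepG2-CYP2B6-hCAR cells (2,500/well) attached 5 h, then got compounds plus 0.75 uM PK11195 final. After 24 h at 37C, viability read by CellTiter-Fluor fluorescence (Ex/Em 405/540 nm).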

[4] = target: Nuclear receptor subfamily 1 group I member 3 (Homo sapiens) (UniProt Q14994); experiment: Primary qHTS for agonist of constitutive androstane receptor (CAR) against the NCATS DSHEA and TCM libraries (AID 1794839); conditions: Potency: CAR antagonist co-added at 0.75 µM unless noted;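 further: HepG2 cells expressing human CAR with a CYP2B6 reporter plus PK11195 antagonist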
In short: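 HepG2-CYP2B6-hCAR cells (2,500/well) were attached for 5 h, then treated for 24 h at 37 °C with compounds plus 0.75 µM PK11195. Luciferase luminescence (ONE-Glo) was read, with CellTiter-Fluor viability (Ex/Em 405/540 nm).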

[5] = HepG2 viability counterscreen (readout 2: ATP content) against the NCATS DSHEA and TCM libraries (AID 1794840);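 further: HepG2 cells exposed to substances for about 24 h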
In short: (§1)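 HepG2 cells (1,000 cells/well) attached ~4 h, then treated ~24 h at 37C with substances. Protease activity read by GF-AFC (25 uM final, 30 min, Ex/Em 380/510 nm); ATP content then by CellTiter-Glo luminescence.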

[6] = HepG2 viability counterscreen (readout 1: protease activity) against the NCATS DSHEA and TCM libraries (AID 1794841);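 further: cells exposed to compounds for about 24 h before the protease read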
In short: as §1

[7] = target: Cytochrome P450 2C9 (Homo sapiens) (UniProt P11712); experiment: qHTS for inhibitors of CYP2C9 against the NCATS DSHEA and TCM libraries (AID 1919973); further: potency means the concentration at half of the fitted maximal effect
Cytochrome P450 2C9 (Homo sapiens), sequence (P11712 whole entry, looked up, canonical isoform): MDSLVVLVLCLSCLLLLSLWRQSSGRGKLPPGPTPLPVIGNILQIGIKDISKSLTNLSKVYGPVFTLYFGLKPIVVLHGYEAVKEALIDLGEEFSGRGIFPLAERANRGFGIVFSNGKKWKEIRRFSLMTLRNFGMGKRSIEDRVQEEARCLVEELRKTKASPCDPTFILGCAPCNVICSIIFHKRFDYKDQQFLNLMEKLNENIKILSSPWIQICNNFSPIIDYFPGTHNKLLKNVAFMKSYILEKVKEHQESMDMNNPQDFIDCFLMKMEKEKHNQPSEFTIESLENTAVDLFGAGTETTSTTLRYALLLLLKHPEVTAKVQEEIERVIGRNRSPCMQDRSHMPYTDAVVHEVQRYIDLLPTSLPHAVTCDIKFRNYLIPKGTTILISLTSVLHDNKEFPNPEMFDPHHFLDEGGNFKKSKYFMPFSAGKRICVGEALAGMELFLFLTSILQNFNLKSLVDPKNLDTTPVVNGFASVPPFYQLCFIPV
In short: (§2)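 Isoform-specific enzyme and substrate levels; enzyme-free wells as background. Reaction: 1x NADPH regenerating system, 30-45 min, room temperature, shielded from light; luminescent detection reagent added, 30 min.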

[8] = target: Cytochrome P450 2C19 (Homo sapiens) (UniProt P33261); experiment: qHTS for inhibitors of CYP2C19 against the NCATS DSHEA and TCM libraries (AID 1919974);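 further: luminescence from luciferin released by CYP2C19 oxidation of a pro-luciferin substrate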
Cytochrome P450 2C19 (Homo sapiens), sequence (P33261 whole entry, looked up): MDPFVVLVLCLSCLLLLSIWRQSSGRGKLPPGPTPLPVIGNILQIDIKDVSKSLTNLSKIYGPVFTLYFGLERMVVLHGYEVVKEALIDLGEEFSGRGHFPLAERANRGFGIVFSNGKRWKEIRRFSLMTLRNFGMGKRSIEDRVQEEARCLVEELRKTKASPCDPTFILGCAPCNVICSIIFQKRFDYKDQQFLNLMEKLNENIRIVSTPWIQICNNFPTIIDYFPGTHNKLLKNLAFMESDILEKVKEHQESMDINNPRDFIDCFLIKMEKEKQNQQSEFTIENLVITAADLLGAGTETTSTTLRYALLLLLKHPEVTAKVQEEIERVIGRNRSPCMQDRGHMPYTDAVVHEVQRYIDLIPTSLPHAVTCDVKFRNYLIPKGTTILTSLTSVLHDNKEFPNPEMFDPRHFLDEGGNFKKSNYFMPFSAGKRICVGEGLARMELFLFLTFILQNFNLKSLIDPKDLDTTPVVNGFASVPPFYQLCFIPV
In short: as §2

[9] = KB-3-1 P-gp reporter qHTS against the NCATS DSHEA and TCM libraries (AID 1919975)
In short: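 Parental KB-3-1 human cervical adenocarcinoma cells (500 cells/well, DMEM + 10% FBS) were treated with substances for ~72 h at 37C; viability was read by CellTiter-Glo luminescence.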

[10] = KB-8-5-11 P-gp reporter qHTS against the NCATS DSHEA and TCM libraries (AID 1919977)
In short: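 P-gp-overexpressing KB-8-5-11 cells (500/well) were plated in colchicine-free DMEM with 10% FBS, attached ~4 h, then exposed to substance titrations for ~72 h at 37C. Viability was read by CellTiter-Glo luminescence.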

[11] = qHTS Counterscreen for compound interference against the NCATS DSHEA and TCM libraries (AID 1919978); conditions: firefly luciferase detection reagent interference, luminescence
In short: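 D-luciferin (1 uM final) or 100 mM potassium phosphate buffer alone was preincubated 15 min at RT with compounds (19.5 nM to 39.8 uM final). Luciferin detection reagent was then added and luminescence read after 30 min at RT.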

[12] = Dual reporter qHTS for agonist of Pregnane X Receptor (hPXR) against the NCATS DSHEA and TCM libraries: Fluorescence readout (AID 1920058)
In short: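 In this qHTS counter-read, reporter-bearing HepG2 cells in charcoal-stripped serum received substances for approximately 24 h before viability was assessed fluorometrically with CellTiter-Fluor.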

[13] = target: Nuclear receptor subfamily 1 group I member 2 (Homo sapiens) (UniProt O75469); experiment: Dual reporter qHTS for antagonist of Pregnane X Receptor (hPXR) against the NCATS DSHEA and TCM libraries: Luminescence Readout (AID 1920060)
Nuclear receptor subfamily 1 group I member 2 (Homo sapiens), sequence (O75469 whole entry, looked up): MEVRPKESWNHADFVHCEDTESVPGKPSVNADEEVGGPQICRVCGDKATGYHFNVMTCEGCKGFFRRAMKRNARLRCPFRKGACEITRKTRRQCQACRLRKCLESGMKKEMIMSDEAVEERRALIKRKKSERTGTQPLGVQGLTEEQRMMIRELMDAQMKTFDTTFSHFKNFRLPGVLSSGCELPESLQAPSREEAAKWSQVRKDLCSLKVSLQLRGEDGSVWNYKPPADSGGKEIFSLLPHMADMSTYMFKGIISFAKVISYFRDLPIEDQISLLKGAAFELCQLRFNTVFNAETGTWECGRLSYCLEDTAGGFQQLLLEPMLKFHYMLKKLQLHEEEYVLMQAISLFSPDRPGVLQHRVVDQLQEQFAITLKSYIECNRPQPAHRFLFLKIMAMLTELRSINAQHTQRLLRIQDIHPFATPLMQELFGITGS
In short: (§3)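 Rifampicin-stimulated (2 uM final) hPXR-luciferase HepG2 cells were treated for 24 h with DSNP/TCM substances. Viability came from CellTiter-Fluor fluorescence, reporter activity from ONE-Glo luminescence.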

[14] = Dual reporter qHTS for antagonist of Pregnane X Receptor (hPXR) against the NCATS DSHEA and TCM libraries: Fluorescence Readout (AID 1920061)
In short: as §3

[15] = target: Cytochrome P450 2D6 (Homo sapiens) (UniProt P10635); experiment: qHTS for inhibitors of CYP2D6 against the NCATS DSHEA and TCM libraries (AID 1919972)
Cytochrome P450 2D6 (Homo sapiens), sequence (P10635 whole entry, looked up): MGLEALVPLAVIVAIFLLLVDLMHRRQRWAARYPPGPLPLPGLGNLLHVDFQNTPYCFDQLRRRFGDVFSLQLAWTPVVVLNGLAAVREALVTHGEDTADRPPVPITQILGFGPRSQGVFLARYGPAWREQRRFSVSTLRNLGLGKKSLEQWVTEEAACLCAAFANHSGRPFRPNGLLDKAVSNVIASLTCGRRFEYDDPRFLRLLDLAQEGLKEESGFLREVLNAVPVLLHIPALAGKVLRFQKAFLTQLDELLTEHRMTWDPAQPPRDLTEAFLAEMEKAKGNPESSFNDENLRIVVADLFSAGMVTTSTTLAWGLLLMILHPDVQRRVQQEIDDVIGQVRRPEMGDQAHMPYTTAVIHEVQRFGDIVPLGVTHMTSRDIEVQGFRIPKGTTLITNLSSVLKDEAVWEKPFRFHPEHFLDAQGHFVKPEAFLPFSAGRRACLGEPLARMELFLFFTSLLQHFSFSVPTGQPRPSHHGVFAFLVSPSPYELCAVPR
In short: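 qHTS, concentration–response format with most substances from 19.5 nM. CYP2D6 + pro-luciferin substrate, 15 min with compound, then 1x NADPH regen, 30–45 min RT dark. Glo detection 30 min, luminescence. Quinidine control.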

[16] = target: Nuclear receptor subfamily 1 group I member 2 (Homo sapiens) (UniProt O75469); experiment: Dual reporter qHTS for agonist of Pregnane X Receptor (hPXR) against the NCATS DSHEA and TCM libraries: Luminescence readout (AID 1920059)
In short: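 Luminescent PXR reporter read (ONE-Glo) after a CellTiter-Fluor viability read, following 24 h, 37C treatment of HepG2 cells stably carrying hPXR-Luc.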

In the case of COC(=O)C1=CO[C@@H](C)[C@H]2CN3CCc4c([nH]c5ccccc45)[C@@H]3C[C@H]12, the Potency [1] is reported as “inactive”.
For O=c1c(O[C@@H]2O[C@H](CO)[C@H](O)[C@H](O)[C@H]2O)c(-c2ccc(O)c(O)c2)oc2cc(O)cc(O)c12, the Potency [1] was “inactive”.
For C[C@@H](N)C(=O)N[C@@H](CO)C(=O)N[C@H](C(=O)N[C@H](C(=O)N[C@H](C(=O)N[C@@H](CC(N)=O)C(=O)N[C@@H](Cc1ccc(O)cc1)C(=O)N[C@H](C(N)=O)[C@@H](C)O)[C@@H](C)O)[C@@H](C)O)[C@@H](C)O, the Potency [2] was “inactive”.
With CCCCCCCC/C=C\CCCCCCCCCCCCCC(=O)O the Potency [1] was “inactive”.
In the case of COC1=C[C@@]23CCN(C)[C@H](Cc4ccc(OC)c(O)c42)C3=CC1=O, the Potency [1] is reported as “inactive”, the outcome [3] is reported as “inactive” and the Potency [4] is reported as “inactive”. The outcome [5] was “inactive”, the outcome [6] was “inactive” and the Potency [7] was “inactive”. The Potency [8] was “inactive”, the outcome [9] was “inactive” and the Potency [10] was “inactive”. The max response [11] was -3.14%, the outcome [12] was “inactive” and the outcome [13] was “inactive”. For the same compound, the outcome [14] was “inactive”.
For COc1ccc(-c2coc3cc(O[C@@H]4O[C@H](CO)[C@@H](O)[C@H](O)[C@H]4O)ccc3c2=O)cc1, the Potency [1] was “inactive”.
For CCCCCCCCCCCCCCCCCCCC(=O)O, the Potency [1] was “inactive”, the outcome [3] was “inactive” and the Potency [4] was “inactive”. For the same compound, the outcome [5] was “inactive”, the outcome [6] was “inactive” and the Potency [15] was “inactive”. For the same compound, the Potency [7] was 15.8 µM (active), the outcome [9] was “inactive” and the Potency [10] was “inactive”. For the same compound, the max response [11] was 0.104%, the outcome [12] was “inactive” and the Potency [16] was “inactive”. For the same compound, the outcome [13] was “inactive” and the outcome [14] was “inactive”.
In the case of CC/C=C\C/C=C\C/C=C\CCCCCCCC(=O)O, the Potency [1] is reported as “inactive”.
With CC(C)=CCCC(C)(OC1OC(COC2OC(CO)C(O)C2O)C(O)C(O)C1O)C1CCC2(C)C1C(O)CC1C3(C)CCC(OC4OC(CO)C(O)C(O)C4OC4OC(CO)C(O)C(O)C4O)C(C)(C)C3CCC12C (stereo not drawn) the Potency [1] was “inactive”.
In the case of OC[C@H]1O[C@@H](OC[C@H]2O[C@@H](OC/C=C/c3ccccc3)[C@H](O)[C@@H](O)[C@@H]2O)[C@@H](O)[C@@H]1O, the Potency [1] is reported as “inactive”.
For C=C(C)C(CC=C(C)C)CC12CC(CC=C(C)C)C(C)(C)C(CC=C(C)C)(C(=O)/C(=C(\O)c3ccc(O)c(O)c3)C1=O)C2=O (stereo not drawn), the Potency [1] was “inactive”.
In the case of O=C(Nc1ccccc1F)N[C@H]1N=C(c2ccccc2)c2ccccc2NC1=O, the Potency [2] is reported as “inactive”.
In the case of C[C@@H](COc1ccc(Oc2ccccc2)cc1)Oc1ccccn1, the Potency [2] is reported as “inactive”.
